{
  "source": "PubChem BioAssay AID602313",
  "about": "(National Center for Advancing Translational Sciences (NCATS), 2012)",
  "note": "Among all 390,000 compounds or so, about 760 (0.19%) were called active. About 3% were inconclusive and are not listed. The full list was thinned out, with actives kept by preference. Values without a mark were called inactive. Calls come from the whole dose curve; as a rule, active = well fitted inhibition curve with a large enough effect; inconclusive = small, poorly fitted or top-dose-only effect; inactive = flat fitted curve, though single readings scatter. Potency is the fitted concentration of half-maximal effect.",
  "data": [
    {"assay": "qHTS for Inhibitors of Vif-A3F Interactions: qHTS; note: nearly all actives have a fitted effect of over 65% in size; for activity, negative = active: % of control where 0% means no effect", "settings": "HeLa A3F-eYFP + Vif (tagged APOBEC3F with the HIV-1 protein that degrades it), YFP fluorescence increase; series mostly up to 46.1 µM; activity, negative = active: at the top concentration", "procedure,_shortened": "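HeLa cells stably expressing Vif plus C-terminally eYFP-tagged A3F were seeded, incubated overnight at 37 deg C, dosed with compound, incubated overnight again at 37 deg C. Yellow fluorescence (Ex 488/Em 500-530) reported blocked Vif-mediated A3F-eYFP degradation.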", "units": {"activity, negative = active": "%"}, "values": [
      {"smiles": "CCCN(CCC)c1c([N+](=O)[O-])c(=O)oc2ccccc12", "activity, negative = active": -4.57},
      {"smiles": "CCC(=O)N1CCc2cc(S(=O)(=O)NC(Cc3ccccc3)C(=O)NCc3ccccc3)ccc21", "note": "(configuration not stated)", "activity, negative = active": -2.71},
      {"smiles": "O=C(NC(=S)N1CCc2ccccc21)c1ccco1", "Potency": "11.2 µM (active)"},
      {"smiles": "Cc1ccc(NC(=O)c2nc(S(=O)(=O)Cc3cccc(C)c3)ncc2Cl)cc1", "activity, negative = active": -12.2},
      {"smiles": "COc1cc(NC(=O)Cn2c(=O)n(Cc3ccco3)c(=O)c3oc4ccccc4c32)cc(OC)c1", "activity, negative = active": 0.129},
      {"smiles": "Cc1cc(C)c(/C=C2\\C(=O)Nc3ccccc32)[nH]1", "Potency": "12.6 µM (active)"},
      {"smiles": "COc1cccc(/C=N/NC(=O)c2[nH]nc3c2CCc2ccccc2-3)c1O", "Potency": "25.1 µM (active)"},
      {"smiles": "Cc1cccc2cc3c(N)c(C(=O)N4CCCc5ccccc54)sc3nc12", "Potency": "11.2 µM (active)"},
      {"smiles": "COC(=O)c1ccccc1NC(=O)c1ccc(COc2ccccc2Cl)o1", "activity, negative = active": -1.37},
      {"smiles": "O=C(CC1NCCc2ccccc21)Nc1cccc(Cl)c1", "note": "(configuration not stated)", "activity, negative = active": -28.8},
      {"smiles": "Fc1ccc(CSc2nc(NCc3ccccc3)c3ccccc3n2)cc1", "activity, negative = active": 4.7},
      {"smiles": "Cc1ccc(C)c(Oc2c(C(F)(F)F)oc3c(CN4CCN(C)CC4)c(O)ccc3c2=O)c1", "activity, negative = active": -3.95},
      {"smiles": "Cc1cc(=O)n(CC(=O)Nc2cccc([N+](=O)[O-])c2)c(-n2nc(C)cc2C)n1", "activity, negative = active": 3.02},
      {"smiles": "CCc1cnc2c(c1SCC(=O)c1ccccc1)c(=O)n(C)c(=O)n2C", "activity, negative = active": 4.8},
      {"smiles": "CCOc1ccccc1N(C)C(=O)c1cc2c(s1)-c1ccccc1OC2", "activity, negative = active": -6.36},
      {"smiles": "CC(C)c1ccc(NC(=O)c2cc(S(=O)(=O)N3CCc4ccccc4C3)ccc2F)cc1", "activity, negative = active": 0.749},
      {"smiles": "CCOc1ccc(S(=O)(=O)Nc2ccc3oc4c(c3c2)CC(C)CC4)cc1", "note": "(configuration not stated)", "activity, negative = active": -1.64},
      {"smiles": "O=C1C(Cl)=C(Oc2ccccc2)C(=O)c2ccccc21", "Potency": "10 µM (active)"},
      {"smiles": "CCCCOC(=O)/C(C#N)=C/c1ccc(-c2cccc(C(F)(F)F)c2)o1", "activity, negative = active": 0.984},
      {"smiles": "Cc1cccc(NC(=O)Cn2nc(-c3ccc(Cl)cc3)c3ccccc3c2=O)c1", "activity, negative = active": -26.3},
      {"smiles": "COc1cccc(CNC(=O)C2CCC(CNS(=O)(=O)c3cccs3)CC2)c1", "note": "(configuration not stated)", "activity, negative = active": 3.35},
      {"smiles": "CNC(=S)N/N=C/c1ccc(N2CCOCC2)s1", "Potency": "1.12 µM (active)"},
      {"smiles": "COc1cc(CN(C(=O)c2ccccc2Br)c2ccccn2)cc(OC)c1OC", "activity, negative = active": 0.907},
      {"smiles": "Cc1cc(C)cc(NC(=O)CSc2nc(=O)n(CCN3CCOCC3)c3c2CCC3)c1", "activity, negative = active": 1.36},
      {"smiles": "Cc1ccc(COC(=O)CN2C(=O)NC3(CCCC3)C2=O)cc1", "activity, negative = active": -16.5},
      {"smiles": "Cc1oc2ncn(CC(C)C)c(=O)c2c1C(=O)N1CCN(c2ccccc2F)CC1", "activity, negative = active": -10.2},
      {"smiles": "COc1cc2c(cc1OC)C(COc1ccc(F)cc1)N(C(=O)c1ccccc1F)CC2", "note": "(configuration not stated)", "activity, negative = active": 7.39},
      {"smiles": "CC(=O)c1cccc(NC(=O)C2CCCN2S(=O)(=O)c2cccc3nsnc23)c1", "note": "(configuration not stated)", "activity, negative = active": 0.838},
      {"smiles": "CCCS(=O)(=O)c1ncc(Cl)c(C(=O)Nc2scc(-c3ccccc3)c2C(=O)OCC)n1", "activity, negative = active": 1.36},
      {"smiles": "CCCCOc1ccc(NC(=O)c2cc3c(n(-c4ccc(Cl)cc4)c2=O)CCCC3=O)cc1", "activity, negative = active": -0.38},
      {"smiles": "CCCn1c(NCc2ccccc2F)nc2ccccc21", "activity, negative = active": -0.341},
      {"smiles": "Fc1ccc(-n2ncc3c(Nc4ccc(Oc5ccccc5)cc4)ncnc32)cc1", "activity, negative = active": -29},
      {"smiles": "CCc1nc(Nc2ccc3nccnc3c2)c2oc3ccccc3c2n1", "Potency": "22.4 µM (active)"},
      {"smiles": "O=C(N/C(=C/c1ccc(Cl)cc1)C(=O)N1CCCCC1)c1ccco1", "activity, negative = active": 2.2},
      {"smiles": "COc1ccc(Cl)cc1NC(=O)c1sc2nc3c(cc2c1N)CN(C)CC3", "activity, negative = active": -23.7},
      {"smiles": "CCOC(=O)c1cnc2c(C)cc(Cl)cc2c1NCCc1ccc(OC)c(OC)c1", "activity, negative = active": -0.291},
      {"smiles": "Fc1ccc(CNc2nc3ccccc3n3nnnc23)cc1", "Potency": "7.94 µM (active)"},
      {"smiles": "CCCCn1c(N)c(N(CCC(C)C)C(=O)c2ccc(COc3ccccc3)o2)c(=O)[nH]c1=O", "activity, negative = active": -2.02},
      {"smiles": "CCOC(=O)c1ccc(NC(=O)CC2C(=O)N(c3cccc(OC)c3)C(=O)N2C2CCCCC2)cc1", "note": "(configuration not stated)", "activity, negative = active": 0.959},
      {"smiles": "COc1ccc(C(=O)Nc2ccc(-n3nncc3-c3ccccc3)cc2)cc1OC", "activity, negative = active": -3.35},
      {"smiles": "Cc1ccc2nc(COc3ccccc3NC(=O)Nc3ccc(F)c(Cl)c3)cc(=O)n2c1", "activity, negative = active": -8.67},
      {"smiles": "Cc1ccccc1C1CC(c2cccs2)=NN1S(C)(=O)=O", "note": "(configuration not stated)", "Potency": "17.8 µM (active)"},
      {"smiles": "O=c1c2cccnc2n(Cc2cccc(F)c2)c(=O)n1Cc1ccccc1Cl", "activity, negative = active": 4.14},
      {"smiles": "COc1cc(NC(=O)c2cc3ccc4cccnc4c3[nH]2)cc(OC)c1OC", "activity, negative = active": -2.39},
      {"smiles": "CCOC(=O)c1c(S(=O)(=O)N2CCC(C(=O)NCc3ccccc3OC)CC2)c(C)n(C)c1C", "activity, negative = active": 0.785},
      {"smiles": "Cc1ccc(CNC(=O)CCc2c(C)nn(-c3ccc(N4CCCC4)nn3)c2C)cc1", "activity, negative = active": -1.13},
      {"smiles": "CCCCOc1ccc(C(=O)N2CC(=O)Nc3ccc(Br)cc3C2c2ccc(F)cc2)cc1", "note": "(configuration not stated)", "activity, negative = active": -3.28},
      {"smiles": "O=C(NC1CC(=O)N(c2ccc(F)cc2)C1)C1CCCCC1", "note": "(configuration not stated)", "activity, negative = active": 1.21},
      {"smiles": "O=S(=O)(c1ccc(C2CCCCC2)cc1)N1CCN(c2ccc(Cl)c(Cl)c2)CC1", "activity, negative = active": -4.98},
      {"smiles": "Cc1ccccc1CN1CCC(CNC(=O)c2cc3ccc4cccnc4c3[nH]2)CC1", "activity, negative = active": -0.638},
      {"smiles": "CCOc1ccc(N(Cc2ccccc2)C(=O)c2nc(S(C)(=O)=O)ncc2Cl)cc1", "activity, negative = active": 5.15},
      {"smiles": "Cc1ccc(CSc2nc3cccnc3n2Cc2ccc(C(=O)NC3CC3)cc2)cc1", "activity, negative = active": -1.49},
      {"smiles": "Cc1ccc(N2CC(C(=O)Nc3ccc(N(C)C)cc3)CC2=O)cc1Cl", "note": "(configuration not stated)", "activity, negative = active": -7},
      {"smiles": "O=C(NCC(c1ccc2c(c1)OCO2)N1CCN(c2ccccc2)CC1)C(=O)Nc1ccccc1F", "note": "(configuration not stated)", "activity, negative = active": 2.29},
      {"smiles": "CCn1c(/C=C/c2ccc([N+](=O)[O-])o2)nc2ccccc2c1=O", "Potency": "22.4 µM (active)"},
      {"smiles": "CC1CCC(N2CC(=O)N(CCC3=CCCCC3)C(c3ccc(F)cc3)C2=O)CC1", "note": "(configuration not stated)", "activity, negative = active": 9.13},
      {"smiles": "CCCCn1c(N)c(N(CC(C)C)C(=O)c2ccc(Br)o2)c(=O)[nH]c1=O", "activity, negative = active": -12.4},
      {"smiles": "CCOc1ccc2nc(N3CCC(C(=O)Nc4cc(C)ccc4C)CC3)sc2c1", "activity, negative = active": -11.1},
      {"smiles": "CCOCCCNC(=O)c1ccc2nc(CCc3ccccc3)oc2c1", "activity, negative = active": 1.04},
      {"smiles": "CC(OC(=O)CN1C(=O)C2CCCCC2C1=O)C(=O)Nc1ncc(Cl)cc1Cl", "note": "(configuration not stated)", "activity, negative = active": -3.06},
      {"smiles": "COc1ccc(C2c3c(oc4ccccc4c3=O)C(=O)N2Cc2ccc3c(c2)OCO3)cc1", "note": "(configuration not stated)", "activity, negative = active": -2.63},
      {"smiles": "O=C(CCCn1c(=O)c2cccn2c2cccnc21)NCc1ccc(F)cc1", "activity, negative = active": 0.614}
    ]}
  ]
}
